Hits are enriched below; roughly 5.5% of the tested compounds scored in any of these assays.
Mito fusion act: qHTS Assay for Small Molecule Inhibitors of Mitochondrial Division or Activators of Mitochondrial Fusion. 320,000 tested, 0.23% active. AID 485298, 2010. Potency, µM (highest dose often 46.1 µM), hits mostly activators. S. cerevisiae fusion-defective mutant growth rescue, CellTiterGlo 48 h; further: nearly all actives have a fitted effect of over 45% in size
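Growth-rescue viability read-out: after 48 h at the non-permissive 37C in glycerol/ethanol YPEG, yeast mitochondrial fusion mutants are measured by CellTiterGlo luminescence; compounds (23 nl pinned per well) restoring growth score as division inhibitors or fusion activators.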
uPA generation: qHTS for Inhibitors of Cell Surface uPA Generation; cell surface uPA generation assay, qHTS; Potency, µM (titrated, usually from 38.3 µM), actives largely listed as inhibitors; 330,000 tested, 0.31% active; active means well fitted inhibition curve with a large enough effect; inconclusive means small, poorly fitted or top-dose-only effect; inactive means no such curve, though single readings can be large or run the other way; tested in mouse RAW 264.7 cells; further: nearly all actives have a fitted effect of over 55% in size
Integrin act MD: qHTS for Activators of Integrin-Mediated Alleviation for Muscular Dystrophy; Potency, µM (doses to about 38.3 µM), most hits filed as activators; alpha7betagal myoblasts, beta-gal FDG fluorescence, 48 h; AID 624291, 2012; 350,000 tested, 0.064% active; further: nearly all actives have a fitted effect of over 60% in size
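Alpha7betagal+/- myoblasts (passage 13) were plated 16-24 hr, then exposed to compounds (1:260 dilution of DMSO stock) for 48 hours at 37C. After MPER lysis, β-galactosidase reporter activity was read as FDG fluorescence (ex 480/em 540) after 30 minutes.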
Gal4-VP16 FLuc: VP16 counterscreen qHTS for inhibitors of ROR gamma transcriptional activity. Drosophila S2 Gal4-VP16 UAS-luciferase, luminescence, 20 h. Potency, µM (series often up to 53.6 µM), actives largely listed as inhibitors. 310,000 tested, 3.5% active. AID 2546, 2010;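 further: Gal4-VP16 expression switched on by copper sulfate through the metallothionein promoter; nearly all actives have a fitted effect of over 50% in size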
BCR signal inh: qHTS Assay to Find Inhibitors of Chronic Active B-Cell Receptor Signaling. ABC-DLBCL IkBa-CBG/CBR reporter, luminescence ratio, 4 h. Potency, µM (top dose mostly 46.1 µM), usual class: inhibitors. 340,000 tested, 0.05% active; active means well fitted inhibition curve with a large enough effect in the signal ratio, with a control signal flat, not every such curve was filed as active; inconclusive means small, poorly fitted or top-dose-only effect, or effect the other way, or a change in a side signal; the % refers to the signal ratio
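TMD8 ABC-DLBCL cells carrying doxycycline-inducible green luciferase fused to IkappaBalpha plus unfused red luciferase were exposed to compounds (up to 46 uM) for 4 hrs at 37C. Activity came from the overlap-corrected green/red luminescence ratio.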
RORg inh: qHTS for inhibitors of ROR gamma transcriptional activity. Nuclear receptor ROR-gamma (Mus musculus), P51450. Drosophila S2 Gal4-RORgamma UAS-luciferase reporter, 20 h. Potency, µM (doses to about 53.6 µM), usual class: inhibitors. 310,000 tested, 5.4% active; further: nearly all actives have a fitted effect of over 60% in size
Target sequence (P51450 whole entry, looked up, the tested form may be a part): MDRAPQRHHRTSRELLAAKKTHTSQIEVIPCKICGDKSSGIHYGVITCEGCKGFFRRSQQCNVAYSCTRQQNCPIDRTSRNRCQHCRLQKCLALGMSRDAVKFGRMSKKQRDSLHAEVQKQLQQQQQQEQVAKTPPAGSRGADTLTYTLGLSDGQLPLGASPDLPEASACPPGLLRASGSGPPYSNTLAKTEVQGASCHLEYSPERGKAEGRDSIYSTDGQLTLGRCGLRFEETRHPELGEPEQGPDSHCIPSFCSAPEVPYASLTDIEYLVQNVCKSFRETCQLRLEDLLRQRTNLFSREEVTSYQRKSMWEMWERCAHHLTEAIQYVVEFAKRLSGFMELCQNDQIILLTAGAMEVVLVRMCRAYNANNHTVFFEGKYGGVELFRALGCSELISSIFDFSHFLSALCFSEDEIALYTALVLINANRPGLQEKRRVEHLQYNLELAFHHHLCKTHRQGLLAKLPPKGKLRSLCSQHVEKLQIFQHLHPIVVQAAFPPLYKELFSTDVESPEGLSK
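Schneider cells (Drosophila), stable Gal4 DBD–ROR gamma + UAS-luc; 1 hr cmpd preincubation; Cu2+ induction 700 uM final; 20 hr ambient; luminescence.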
Hits are given with their value; – = inactive; ? = inconclusive; · = no result shown; [ ] = dose if it differs, or a comment. Unless noted, the call rests on the fitted dose curve; in most records, active means well fitted curve in the direction sought with a large enough effect; inconclusive means small, poorly fitted or top-dose-only effect, or another doubt; inactive means no such curve, though single readings can be large; an effect the other way counts as inactive or inconclusive.

SMILES | Mito fusion act | uPA generation | Integrin act MD | Gal4-VP16 FLuc | BCR signal inh | RORg inh
CCOC(=O)C1CCCN(C(c2ccccn2)c2c(C)[nH]c3ccccc23)C1 (centres undefined) | – | – | – | – | ? | 12.6µM
COCc1c(C(=O)N/N=C(/C)c2cccs2)nnn1-c1nonc1N | – | – | – | – | – | –
Cc1ccccc1NC(=S)N(Cc1ccccc1)Cc1cccnc1 | – | – | – | – | – | ?
Cc1nnc(NC(=O)CN2CCN(Cc3ccccc3)CC2)s1 | – | – | – | · | – | ·
COC(=O)c1cn(CCOc2ccccc2)c2ccccc12 | – | – | – | – | – | –
CCN(CC)S(=O)(=O)c1ccc(N/N=C/c2ccc(O)cc2)nc1 | – | – | – | – | ? | –
CCN(c1ccccc1)S(=O)(=O)c1ccc(C(=O)N(CCCN(C)C)c2nc3cc4c(cc3s2)OCO4)cc1 | – | ? | – | ? | ? | –
COc1ccc(C(=O)NC(=S)Nc2cccc(NC(=O)c3ccco3)c2)cc1[N+](=O)[O-] | – | – | – | ? | – | 10µM
Cc1ccc(C(=O)ONc2ccc(N=NC(=O)c3ccccc3O)cc2)cc1 | – | – | – | 17.8µM | ? | –
CN1C[C@@H]2[C@@H]3C(=O)N(C)C(=O)[C@@H]3[C@](C)(C1=O)N2C(=O)c1ccc(Br)cc1 | · | – | – | · | · | ·
C/C(=N\NC(=O)CN1CCCCC1)c1ccccc1O | – | – | – | 16µM | – | 3.5µM
Cc1cc(C)n2nc(SCC(=O)NC(=O)c3ccccc3)nc2n1 | · | – | – | · | – | ·
CC(=O)C1=C(c2ccc(F)cc2)N(C(C)=O)n2c(nnc2C2CCCCC2)S1 | · | · | · | · | – | ·
O=C(NC(=S)NNC(=O)c1cccs1)c1ccccc1 | – | – | – | 15.8µM | ? | 5.62µM
Cn1c(NCc2ccccc2Cl)nc2ccccc21 | · | ? | – | · | · | ·
COc1cc(OC)cc(C(=O)O/N=C(\N)c2ccccn2)c1 | – | ? | – | – | ? | –
CCOC(=O)c1ccc(NS(=O)(=O)c2ccc(SC)cc2)cc1 | 20µM | – | –[7.66 µM] | ? | – | ?
COC(=O)CC1C(=O)NCCN1C(=S)NC(=O)c1sc2ccccc2c1Cl (centres undefined) | – | – | – | 7.08µM | – | 0.631µM
O=S(=O)(c1ccc(Cl)cc1)N1CCN(Cc2ccc(O)c3ncccc23)CC1 | – | – | – | 2.8µM | – | 1µM
CC(=O)Nc1nc2ccccc2n1Cc1ccccc1Cl | – | – | – | 2.2µM | – | 0.89µM
O=C(/C=C/c1ccccc1)Nc1ncn[nH]1 | – | · | – | ? | ? | 14.1µM
Cc1noc(C)c1C(=O)N1CCC2(CCN(C(=O)NC(C)C)CC2)CC1 | · | · | · | – | · | –
CC(=O)Nc1ccc(NC(=O)C(C)OC(=O)/C=C/c2cn(-c3ccccc3)nc2-c2cccnc2)cc1 (centres undefined) | – | – | – | ? | – | 13µM
CCc1c(C)[nH]n(-c2nc(-c3cccc([N+](=O)[O-])c3)cs2)c1=O | – | – | – | ? | ? | 10µM
COc1ccc(NC(=O)C(=O)N/N=C\c2ccc(CNC(=O)C(=O)Nc3ccc(C)c(C)c3)o2)c(OC)c1 | – | – | – | 3.2µM | – | –[1.91 µM]
SMILES | Mito fusion act | uPA generation | Integrin act MD | Gal4-VP16 FLuc | BCR signal inh | RORg inh
CC(C)OC(=O)CC1C(=O)NCCN1C(=S)NC(=O)c1ccccc1 (centres undefined) | – | – | – | –[10 µM] | – | –
S=c1[nH]nc([C@@H]2C[C@H]2c2ccccc2)n1-c1ccccc1Cl | – | – | – | 10µM | – | 1.41µM
COCCN(CCOC)S(=O)(=O)c1ccc(C(=O)Nc2nnc(C)o2)cc1 | – | – | – | ? | – | 10µM
COc1ccc(N(C)S(=O)(=O)c2cccc(C(=O)Nc3nnc(C4CC4)s3)c2)cc1 | – | – | – | – | – | –
COc1cccc(CNc2ccc3nc(-c4ccc(N)cc4)c(OC)n3n2)c1 | · | · | · | – | · | ?
CC(C)(C)c1cc(C(=S)N2CCCC2)cc(C(C)(C)C)c1O | – | – | – | 5.01µM | – | 6.31µM
O=C(COc1ccc(Cl)cc1[N+](=O)[O-])N/N=C/c1cccs1 | – | – | – | – | – | ?
O=C(Nc1cccc(Cl)c1)c1cc(S(=O)(=O)NCCc2ccc(Cl)cc2)ccc1F | – | – | – | 10µM | ? | ?
Cc1cccc(-c2nc3scc(CCNS(=O)(=O)c4ccc(F)cc4C)n3n2)c1 | · | · | · | · | – | ·
